Assay outcomes as filed in PubChem BioAssay.
Pf growth 48h: inhibits P. falciparum growth in the first generation, 48 h | Potency, µM (top dose mostly 28.7 µM), hits mostly inhibitors | 310,000 compounds, 5.9% hits | P. falciparum luciferase growth in erythrocytes, 48 h
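Cell-based growth assay: transgenic P. falciparum expressing firefly luciferase, cultured in red cells within RPMI 1640 containing 0.5% w/v Albumax, 24 mM bicarbonate and gentamycin. A drop in luciferase activity indicates inhibition.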
Pf growth 96h: inhibits malaria parasite growth, 96 h; AID 504834; 320,000 compounds, 6.9% hits; P. falciparum luciferase reporter growth, 96 h; Potency, µM (titrated, usually from 28.7 µM), actives largely listed as inhibitors
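Two-generation exposure (96 h) targets delayed-death phenotype. Reporter parasites carrying integrated firefly luciferase, in red cells at 2% hematocrit and 0.05% parasitemia final, kept at 37 C, 5% CO2; luminescence loss indicates inhibition.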
HCV inh: HCV inhibition; Huh7.5.1 HCVcc-Cre infection, luciferase reporter, 44 h; Potency, µM (titrated, usually from 41.8 µM), usual class: inhibitors; 340,000 compounds, 3.4% hits; AID 651820
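1,000 cells/well; 4 h culture; + compound; + HCVcc-Cre (~0.5 moi); 44 h; luciferase substrate, RT 15 min; read 15 sec.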
AMA1 RON2 block: AMA1-RON2 (P. falciparum) interaction inhibition. 360,000 compounds, 0.2% hits. AlphaScreen AMA1-biotinylated RON2 peptide binding. Potency, µM (highest dose often 58.2 µM), most hits filed as inhibitors; further: nearly all actives have a fitted effect of over 45% in size
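AMA1 (3D7) with his tag at 25 nM final met compounds first, then biotinylated RON2 peptide at 25 nM; detection used donor plus acceptor beads, 10 µg/mL apiece, read by AlphaScreen after 30 min at room temperature.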
Numbers stand for hits; . = inactive; ? = inconclusive; / = not tested or not shown; ! = a repeat was not active; [ ] = dose if it differs, or a comment. Most compounds without a hit are left out; they make up all but 11% or so of the library. The call rests on the fitted dose curve; in most records, active means well fitted curve in the direction sought with a large enough effect; inconclusive means small, poorly fitted or top-dose-only effect, or another doubt; inactive means no such curve, though single readings can be large; an effect the other way counts as inactive or inconclusive.

SMILES	Pf growth 48h	Pf growth 96h	HCV inh	AMA1 RON2 block
C[C@H](N[C@@H](C)COc1ccccc1)[C@H](O)c1ccc(O)cc1	.	.	/	/
COc1cccc(CN2CCC(C(=O)N3CCN(c4ccccc4F)CC3)CC2)c1OC	.	?	.	.
CC1CCCCN1Cc1c(O)ccc2c(=O)c(-c3nc4ccccc4s3)coc12 (stereo unspecified)	2.08µM	10.4µM	?	.
COCCCn1c(SCC(=O)Nc2ccc(C(=O)OC)cc2)nc2ccccc2c1=O	8.28µM	?	.	?
Oc1ccccc1-c1cc(-c2ccccc2Cl)[nH]n1	.	/	.	.
CCc1ccc(/C=C2\Oc3c(ccc(O)c3CN3CCN(C)CC3)C2=O)cc1	?	?	.	.
C=CCn1c(SCC(=O)Nc2ccc(OC)cc2)nc2ccccc2c1=O	.	.	.	.
CSc1ccc(C2Nc3ccccc3-c3cc(C)nn32)cc1 (stereo unspecified)	.	.	10µM	.
C[C@@]12C(=O)N(c3cccc(F)c3)C(=O)N1[C@H](c1ccc(F)cc1)[C@@H]1C(=O)N(C3CCCCC3)C(=O)[C@@H]12	?	.	.	.
Cc1cc(C)c2[nH]c(=O)c(C(c3nnnn3CC3CCCO3)N3CCCC(C)C3)cc2c1 (stereo unspecified)	15µM	/	.	.
Cc1c(O)c(CN2CCCC2)cc2c3c(c(=O)oc12)CCC3	3.3µM	?	?	.
Cc1onc(-c2ccccc2)c1-c1nc2ccccc2c(=O)o1	/	.	.	.
COc1cccc(/C=N/Nc2nc3ccccc3[nH]2)c1O	?	2.3µM	?	.
CN(CCO)S(=O)(=O)c1ccc2c(c1)C(=NN)c1cc(S(=O)(=O)N(C)CCO)ccc1-2	.	.	.	.
C=CCCC(=O)Nc1nc(C)c(-c2csc(Nc3cc(OC)ccc3OC)n2)s1	?	13µM	3.2µM	.
COc1cccc(NCc2cc(=O)oc3cc(C)c(C(C)C)cc23)c1	?	?	10µM	.
CC(C)(C)c1ccc(-c2nc3[nH]c(=O)cc(NC(=O)c4ccco4)n3n2)cc1	10.4µM	4.15µM	.	.
Cc1cc(OC(C)C(=O)NCCc2c[nH]c3ccccc23)c2c(C)cc(=O)oc2c1 (stereo unspecified)	1.47µM	1.65µM	.	.
CC(=O)OCC(=O)[C@@]1(O)CCC2C3CCC4=CC(=O)C=CC4(C)C3C(O)C[C@]21C (stereo partly specified)	.	.	/	/
CC(=O)Nc1ccc(NC(=O)C(C)OC(=O)C2(c3ccccc3F)CCCC2)cc1 (stereo unspecified)	8.3µM	12µM	?	.
CCN(CC)c1ccc([C@H]2[C@@H]3CCCC[C@]3(O)CCN2CC(=O)NCc2ccco2)cc1	10µM	?	.	.
COc1ccc(N(CC(=O)NCc2ccc(C)cc2)S(=O)(=O)c2c(C)noc2C)cc1	?	2.3µM	.	.
COc1ccc(F)cc1-c1cc(C(=O)NC2CCCCC2)[nH]n1	/	/	/	.
Cc1cc(NC(=O)CSc2nnc(-c3ccco3)o2)no1	.	.	.	28.2µM
CC1CCN(Cc2cc(=O)oc3ccc4ccccc4c23)CC1	7.4µM	8.3µM	.	.
SMILES	Pf growth 48h	Pf growth 96h	HCV inh	AMA1 RON2 block
COc1ccc(C(=O)c2oc3ccccc3c2NC(C)=O)cc1	.	?	6.3µM	.
CCC(c1nnnn1C1CCCC1)N1CCN(Cc2ccccc2)CC1 (stereo unspecified)	?	?	.	.
O=C1/C(=C/C=C/c2ccccc2)Oc2c1ccc(O)c2CN1CCN(CCO)CC1	?	?	.	.
CCOc1ccc(CC2NCCc3cc(OCC)c(OCC)cc32)cc1OCC (stereo unspecified)	12µM	?	6.3µM	.
COc1cc2c(cc1OC)C(C)N(Cc1ccc3c(c1)OCO3)CC2 (stereo unspecified)	.	.	.	.
Cc1cc(N(C)C)cc(C)c1N=Nc1cc[n+]([O-])cc1	/	/	/	.
CCN(CC)c1ccc2c(c1)CCCN2	10µM	10µM	11µM	/
COCCn1nnnc1C(c1cccs1)N1CCN(c2cccc(C(F)(F)F)c2)CC1 (stereo unspecified)	?	/	.	.
COc1cc(C=C2C(=O)NC(=O)NC2=O)ccc1OS(=O)(=O)c1ccccc1[N+](=O)[O-]	.	?	.	.
COc1ccc(-n2c(/C=C/c3ccc(O)c(O)c3)nc3ccccc3c2=O)cc1	5.22µM	2.33µM	?	.
Cc1ccc(N=C2SC(C(=O)NCCc3ccccc3)CC(=O)N2C)cc1C (stereo unspecified)	.	.	.	.
CCCCCCN(C(=O)CCCCCN1C(=O)NC(c2ccc(C(C)(C)C)cc2)C(C(=O)OCc2ccccc2)=C1C)C(C(=O)NCCCC)c1ccc(OCC(=O)OC)c(C(=O)OC)c1 (stereo unspecified)	2.1µM	2.1µM	/	/
O=c1[nH]c(C2CCCN(S(=O)(=O)c3cccc(F)c3)C2)nc2c1nnn2Cc1ccccc1 (stereo unspecified)	7.4µM	?	.	.
CCCCCc1ccc(OCCCC[n+]2cccc(C)c2)c(CCCCC)c1	.	.	?	.
CC(C)(C)c1ccc(OCCCCCCN2CCNCC2)cc1	/	/	7.94µM	.
COC(=O)/C=C/c1ccc(OC(=O)c2ccncc2)cc1	.	13µM	.	.
O=C(O)CCCCCN1C(=O)C2CCCCC2C1=O (stereo unspecified)	.	9.3µM	.	.
CCN1CCN(C(=O)Nc2ccccc2OC)CC1	?	.	.	.
COC(=O)C1=C(C)N(Cc2ccccc2)C(=NCCc2c[nH]c3ccccc23)N[C@H]1c1cccc(C(F)(F)F)c1	?	13µM	?	.
O=C1c2cccnc2C(Nc2ccc(Br)cc2)N1Cc1cccs1 (stereo unspecified)	.	.	.	.
CCOC(=O)C(/C(N)=N/C(=O)Nc1ccccc1)=C(\C)O	.	9.3µM	.	.
CCOC(=O)C1(C)CCCCN1C(=O)c1ccc(F)c(C)c1 (stereo unspecified)	/	/	/	.
CC(NC(=O)c1ccco1)c1nc(-c2ccccc2Cl)no1 (stereo unspecified)	.	?	.	.
CN1CCN(c2c(F)cc3c(=O)c(C(=O)O)cn4c3c2OCN4C)CC1	.	15µM!	.	.
O=C(Nc1ccccc1C(F)(F)F)c1cc2ncc(CCCl)cn2n1	?	?	?	.
SMILES	Pf growth 48h	Pf growth 96h	HCV inh	AMA1 RON2 block
O=C(CN1C(=O)NC2(CCCCCC2)C1=O)Nc1ccc2c(c1)CCC2	.	.	.	.
CCOC(=O)COc1cc(Br)c(/C=N/Nc2ccccc2)cc1OC	8.3µM	10µM	.	.
Cc1nc2oc3c(NCC4CCCO4)ncnc3c2c2c1COC(C)(C)C2 (stereo unspecified)	?	.	.	.
C[C@@]12CC(=O)NC1N(C(=O)c1ccccc1)C(c1ccccc1OC(=O)c1ccccc1)C2 (stereo partly specified)	?	/	.	.
O=C(Nc1cccc(Cl)c1)N(CCN1CCOCC1)Cc1cccc(Cl)c1	?	.	?	.
COCCn1c(SCC#N)nnc1-c1ccc([N+](=O)[O-])cc1	.	?	.	.
CCc1cc(Cn2nc(-c3ccccc3)cc2C(=O)NCc2cccc(Br)c2)on1	/	/	3.2µM	.
